Screens as filed in PubChem BioAssay.
Tb PYK inh: qHTS of Trypanosoma Brucei Inhibitors | Potency, µM (highest dose often 76.8 µM), for inactives: at the top dose activity, negative = inhibition, hits mostly inhibitors | TbPYK enzyme, Kinase-Glo Plus ATP luminescence, 45 min | 0.12% of 410,000 active | pyruvate kinase (Trypanosoma brucei), Q57TT1; further: potency means the concentration at half of the fitted maximal effect; on the % scale 0 is the no-effect control and ±100 the full control effect; nearly all actives have a fitted effect of over 50% in size
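Assay buffer: 50 mM TEA pH 7.2, 100 mM KCl, 10 mM MgCl2, 0.05% BSA, 0.01% Tween-20. Pyruvate kinase from T. brucei plus substrate met compound, then ADP (130 uM final). Luminescence was read post 45 min RT.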
LmPK inh: qHTS Assay for Inhibitors of Leishmania Mexicana Pyruvate Kinase (LmPK). Q27686. 0.37% of 290,000 active. Potency, µM (doses to about 57.5 µM), without a hit: at the highest dose activity change, negative = inhibition, most hits filed as inhibitors. AID 1721, 2009. purified LmPK, Kinase-Glo ATP luminescence, 1 h; further: potency means the concentration at half of the fitted maximal effect; on the % scale 0 is the no-effect control and ±100 the full control effect
Target sequence (Q27686 whole entry, looked up): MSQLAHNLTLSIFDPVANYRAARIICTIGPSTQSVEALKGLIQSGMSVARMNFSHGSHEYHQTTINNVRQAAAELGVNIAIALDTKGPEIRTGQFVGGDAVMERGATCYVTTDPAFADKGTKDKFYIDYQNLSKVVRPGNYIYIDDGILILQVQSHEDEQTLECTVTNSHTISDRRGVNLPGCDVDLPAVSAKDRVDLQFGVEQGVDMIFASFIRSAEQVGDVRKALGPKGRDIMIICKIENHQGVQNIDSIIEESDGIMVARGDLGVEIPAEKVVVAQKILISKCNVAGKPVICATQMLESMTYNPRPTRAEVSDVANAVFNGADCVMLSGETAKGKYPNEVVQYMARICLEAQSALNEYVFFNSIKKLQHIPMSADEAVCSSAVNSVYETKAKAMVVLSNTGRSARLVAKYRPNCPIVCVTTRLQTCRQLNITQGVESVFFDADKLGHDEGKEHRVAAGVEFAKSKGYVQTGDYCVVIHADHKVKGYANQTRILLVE
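Purified LmPK (0.1 nM) converted ADP (0.1 mM) to ATP with PEP (0.5 mM) in imidazole buffer pH 7.2 with KCl and MgCl2, 1 h at room temperature. ATP was read by Kinase-Glo luminescence; data normalized to uninhibited and no-enzyme controls.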
Giardia FBPA inh: qHTS Assay for Inhibitors of Fructose-1,6-bisphosphate Aldolase from Giardia Lamblia | A8B2U2 | purified Giardia FBPA | 0.71% of 290,000 active | Potency, µM (series often up to 59.6 µM), for inactives: at the highest dose activity, negative = inhibition, hits mostly inhibitors; further: potency means the concentration at half of the fitted maximal effect; on the % scale 0 is the no-effect control and ±100 the full control effect; nearly all actives have a fitted effect of over 55% in size
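40 nM FBPA preincubated 10 min at RT with compound (up to 57.5 uM final), then substrate plus GAPDH/TPI/NAD/arsenate coupling and diaphorase/resazurin added. Fluorescence read after 20 min at RT, 525/598 nm.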
Shiga toxin inh: A qHTS for Small Molecule Inhibitors of Shiga Toxin; Vero cells, Shiga toxin protein synthesis inhibition reporter; inhibition, % at 38.7 µM; 9.2% of 290,000 active; AID 2315, 2010; in the data active means inhibition mostly above about 28%, no sharp cut-off; inactive means mostly below about 43%; further: 0% is about no effect
CHX counter: Cycloheximide Counterscreen for Small Molecule Inhibitors of Shiga Toxin; cell reporter, cycloheximide protein synthesis inhibition counterscreen; max response, %; 12% of 300,000 active; AID 2314, 2010; in the data active means max response mostly above about 13%, no sharp cut-off; inactive means mostly below about 14%; further: read at 38.3 µM for the half of the compounds with a filed dose; 0% is about no effect
RE007 growth inh: qHTS Assay for Inhibitors of the HIV-1 protein Vpr; 0.21% of 360,000 active; AID 651644, 2012; Potency, µM (series often up to 92.2 µM), inactives show at the highest dose activity change, negative = less growth, most hits filed as inhibitors; S. pombe RE007 Vpr strain, BacTiter-Glo ATP luminescence, 24 h; active means well fitted falling curve with a large enough effect; inconclusive means small, poorly fitted or top-dose-only effect; inactive means no such curve, though single readings can be large or run the other way; further: potency means the concentration at half of the fitted maximal effect; on the % scale 0 is the no-effect control and ±100 the full control effect; nearly all actives have a fitted effect of over 50% in size
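Fission yeast strain RE007, carrying one chromosomally integrated HIV-1 vpr copy, was seeded at OD 0.01 in PMG+AL medium with 23 nL pinned compound. After 24 h at 30 °C and 99% humidity, viability was read by BacTiter-Glo luminescence.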
* hit, by the source's call; ? = inconclusive; / = not tested or not shown; + = active, no number; [ ] = remark or other dose. The full list was thinned out, with hits kept by preference. Unless noted, the call rests on the fitted dose curve; in most records, active means well fitted curve in the direction sought with a large enough effect; inconclusive means small, poorly fitted or top-dose-only effect, or another doubt; inactive means no such curve, though single readings can be large; an effect the other way counts as inactive or inconclusive.

SMILES | Tb PYK inh | LmPK inh | Giardia FBPA inh | Shiga toxin inh | CHX counter | RE007 growth inh
CCOC(=O)c1ccc(NC(=O)C2CCN(S(=O)(=O)c3ccc(C)cc3)CC2)cc1 | -4.1% | / | / | / | / | /
CCOc1ccc(C(=O)N2CCC(c3nnc(-c4ccccc4OC)o3)CC2)cc1 | -4.0% | / | / | / | / | /
COC(=O)[C@H]1[C@@H]2C[C@H]3c4[nH]c5ccccc5c4CCN3C[C@@H]2CC[C@@H]1O | / | / | -3.2% | / | / | /
Cc1ccccc1NC(=O)CCn1cnc2onc(-c3ccc(F)cc3)c2c1=O | 0.0% | / | / | / | / | /
c1ccc(Nc2nc(-c3ccccc3)ns2)cc1 | 4.7% | 6.0% | 6.8% | 81.8* | 51.9* | 6.5%
COC(=O)C(C)N1C(=O)S/C(=C\c2cc(C)n(-c3ccccn3)c2C)C1=O (configuration not stated) | -11.7% | -1.2% | ? | 90.2* | 43.3* | -8.6%
CCn1nc(C(=O)OCC(=O)NCC(C)C)c2ccccc2c1=O | 3.5% | 2.2% | 2.9% | -17.1 | -2.2 | -15.3%
COc1ccc(-c2nc(C#N)c(NCCc3ccccc3)o2)cc1 | 6.0% | 1.0% | -8.7% | 64.0* | 33.6* | -2.1%
O=C(Nc1ccccc1Br)C(=O)N1CCCC1 | 9.2% | -8.0% | 5.8% | + | 40.0* | -6.1%
CC1(C)CC(c2nc(-c3ccc([N+](=O)[O-])cc3)cs2)CCO1 (configuration not stated) | -2.2% | 5.7% | -12.9% | 42.7 | 17.0* | 7.0%
O=C(N/N=C(\c1ccccc1)c1ccccn1)c1cccc([N+](=O)[O-])c1 | -3.2% | 7.9% | ? | -4.5 | 4.9 | -7.4%
Cc1ccc(COn2c(-c3ccc(Cl)cc3)nc3ccc([N+](=O)[O-])cc32)cc1 | -4.3% | 2.6% | -16.6% | 105.4* | 49.5* | 2.3%
CC/C=C/[C@@H](c1ccccc1)[C@H](C)C(O)CC(=O)SC(C)(C)C (some centres not stated) | / | / | 0.0% | 35.1 | -1.8 | /
O=C(OCC(=O)N1CCOCC1)c1ccccc1OCc1ccccc1 | -1.2% | / | / | / | / | 2.6%
COc1cccc(CNC(=O)CN2C(=O)N(c3cccc(Cl)c3)S(=O)(=O)c3ccccc32)c1OC | 0.9% | / | / | / | / | /
COc1ccc(CNCCc2ccc([N+](=O)[O-])cc2)c(OC)c1OC | 17.9% | 7.3% | -27.4% | / | 1.0 | -17.7%
CC(=O)c1ccc(OCCn2cnc3ccccc32)cc1 | -16.7% | 1.8% | -0.2% | 38.2 | 9.2 | 3.1%
CCn1cc(C2=NC(c3ccccc3)CO2)c2ccccc21 (configuration not stated) | 5.2% | 1.1% | 0.3% | 24.1 | 14.7 | -18.7%
O=C(Nc1ccc2c(c1)OCO2)c1cccc(Cl)c1 | -5.6% | ? | -13.5% | 106.6* | 48.8* | -15.2%
CO/N=C/CC(=O)c1cnc(-c2ccccc2)s1 | 1.9% | 6.8% | -18.8% | 40.0 | 18.8* | -2.5%
O=C(CCc1ccccc1)Nc1ccc(NC(=O)c2ccco2)nc1 | -0.8% | 9.5% | 2.3% | 28.1 | 22.3* | -1.4%
COc1cccc(C(=O)NCCCNC(=O)c2ccccn2)c1 | 1.5% | -0.2% | 0.2% | -1.6 | 5.6 | -4.6%
N#Cc1ccccc1OCCN1C(=O)c2ccccc2C1=O | 5.7% | -10.5% | 3.1% | 86.0* | 40.4* | 22.5%
O=c1sc(N2CCN(c3ccc(F)cc3)CC2)nc2ccsc12 | 3.9% | 5.4% | -2.8% | 42.9 | 12.3 | 12.8%
Clc1ccc2nc(-c3ccc(Br)s3)cn2c1 | -5.6% | ? | ? | 41.5* | 22.3* | -16.4%
CCSc1nc(C)c(C(C)=O)cc1C#N | 3.9% | 5.9% | 0.5% | -11.6 | -2.6 | -19.3%
COc1cc(OC)cc(-c2nc3n(n2)C(c2ccccc2)C(C(N)=O)=C(C)N3)c1 (configuration not stated) | 2.6% | / | / | / | / | /
O=C(NCC(c1ccc2c(c1)OCO2)N1CCN(c2ccccc2)CC1)C(=O)Nc1cccc(F)c1 (configuration not stated) | -0.9% | / | / | / | / | /
C=CCn1c(NCc2c[nH]c3ccccc23)nc2ccccc21 | -4.4% | 1.6% | -0.2% | 27.4* | 17.5* | -0.7%
CCN(CC)c1ccc(C(=O)N2CCC(c3ccncc3)CC2)cc1 | -4.4% | / | / | / | / | /
